DAX1 inh-1: DAX1 (NR0B1) inhibitors, primary screen, cell-based, HEK293, Gal4-DAX1, luciferase luminescence | Nuclear receptor subfamily 0 group B member 1 (Homo sapiens), P51843 | inhibition, % at 6.75 µM | 340,000 compounds, 0.99% hits | HEK293 Gal4-DAX1 luciferase reporter;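 active means inhibition above the mean over all tested compounds plus 3 SD, cut at about 4.2% in these data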;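 further: 0% = DAX1-transfected cells with DMSO and 100% = empty-vector control cells with DMSO; inhibition shows as a rise in luminescence from relieved DAX1 repression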
Target sequence (P51843 207-470 limits assumed): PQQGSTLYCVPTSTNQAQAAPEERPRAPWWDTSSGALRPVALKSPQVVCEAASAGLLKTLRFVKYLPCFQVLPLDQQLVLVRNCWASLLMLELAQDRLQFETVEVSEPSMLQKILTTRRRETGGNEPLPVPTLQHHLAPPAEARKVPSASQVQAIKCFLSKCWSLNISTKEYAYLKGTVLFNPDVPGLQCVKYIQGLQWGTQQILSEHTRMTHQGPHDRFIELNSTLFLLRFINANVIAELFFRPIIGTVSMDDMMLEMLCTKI
AHR activator: AHR activators, primary screen, cell-based, luminescence, luciferase reporter, human; AHR-responsive luciferase reporter cells; activation, % at 5 µM; 320,000 compounds, 2.5% hits; in the data active means activation above about 47%;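 further: 0% = vehicle wells and 100% = reference agonist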
DAX1 inh-2: DAX1 (NR0B1) inhibitors on StAR promoter, primary screen, cell-based, luminescence, SF-1 (NR5A1), full-length DAX-1. inhibition, % at 6.8 µM. 370,000 compounds, 1.1% hits. AID 652010, 2013. HEK293T StAR-luciferase reporter, SF-1/DAX-1 repression relief;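 active means inhibition above the mean over all tested compounds plus 3 SD, cut at about 3.6% in these data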;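 further: 0% = DAX-1 cells with DMSO and 100% = cells lacking DAX-1 with DMSO; higher inhibition means more luminescence from relief of DAX-1 repression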
hgDAF12 agonist: H. glycines DAF-12 receptor agonists, primary screen, cell-based, luminescence, HEK293, GAL4 fusion, UAS-luciferase | Nuclear hormone receptor DAF-12 (Heterodera glycines), GAL4 fusion | HEK293 GAL4-hgDAF12 UAS-luciferase reporter, agonist luminescence; normalized to butyrate control | 370,000 compounds, 1.8% hits | activation, % at 6.8 µM;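 active means activation above a cutoff set at the mean of all screened compounds plus 3 SD, cut at about 10% in these data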;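 further: 0% = DMSO wells and 100% = sodium butyrate wells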
ssDAF-12 act: S. stercoralis DAF-12 nuclear receptor activators, primary screen, cell-based, luminescence, HEK293, GRIP1 co-expression, lit1-tk-luc. Nuclear hormone receptor DAF-12 (Strongyloides stercoralis). HEK293 ssDAF-12/GRIP1 lit1-tk-luc reporter; % of 3 µM dafachronic acid response. activation, % at 6.8 µM. 370,000 compounds, 1% hits;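 active means activation above the mean over all tested compounds plus 3 SD, cut at about 0.9% in these data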;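 further: 0% = DMSO-only wells and 100% = 3 µM delta7-dafachronic acid wells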
hcDAF12 agonist: H. contortus DAF-12 nuclear receptor activators, primary screen, cell-based, luminescence, HEK293, lit1-tk-luc reporter | HEK293 hcDAF-12 lit1-tk-luc reporter; 0% DMSO, 100% Δ7-dafachronic acid | activation, % at 6.8 µM | 370,000 compounds, 1.4% hits | AID 652067, 2013;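 active means activation above the mean of all tested compounds plus 3 SD, cut at about 5.5% in these data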;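 further: 100% = response to 3 µM Δ7-dafachronic acid high control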
DAX1 inh confirm: DAX1 (NR0B1) inhibitors relieving SF-1 repression, confirmation, cell-based, luminescence, HEK293T, full-length DAX-1, SF-1 activated StAR promoter | shares compounds with DAX1 inh-2 | HEK293T StAR-promoter luciferase reporter, SF-1/DAX-1 repression | inhibition, % at 6.8 µM | 2,400 compounds, 87% hits;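 active means inhibition above the average of every tested compound plus 3 SD, cut at about 3.8% in these data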;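 further: 0% = DAX-1 cells with DMSO and 100% = no DAX-1 control cells with DMSO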
SF1 mutant ctr: StAR reporter signal changes without DAX1, counter-screen for DAX1 inhibitor project, cell-based, luminescence, AF-2 mutant SF-1, transactivation | 2,400 compounds, 78% hits | HEK293 StAR-luciferase, SF-1 AF2 mutant | AID 652136, 2013 | inhibition, % at 6.8 µM | shares compounds with DAX1 inh-2;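 active means inhibition above the mean of all tested compounds plus 3 SD, cut at about 3% in these data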;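 further: 0% = DAX-1 transfected cells with DMSO and 100% = cells without DAX-1 with DMSO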
LXR ag: LXR agonists, Gal4 luciferase reporter, confirmation, counter-screen for hcDAF-12 agonist project, cell-based, luminescence, HEK293, H. contortus campaign; shares compounds with hcDAF12 agonist; HEK293 Gal4-LXR tk-luc reporter, 24 h; normalized: DMSO 0%, positive control 100%; activation, % at 6.8 µM; 3,400 tested, under 10 active; AID 743027, 2013;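 active means mean percent activation of the reporter above a cutoff set as the average over tested compounds plus their standard deviation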
Target sequence (P55055 whole entry, looked up, the tested form may be a part): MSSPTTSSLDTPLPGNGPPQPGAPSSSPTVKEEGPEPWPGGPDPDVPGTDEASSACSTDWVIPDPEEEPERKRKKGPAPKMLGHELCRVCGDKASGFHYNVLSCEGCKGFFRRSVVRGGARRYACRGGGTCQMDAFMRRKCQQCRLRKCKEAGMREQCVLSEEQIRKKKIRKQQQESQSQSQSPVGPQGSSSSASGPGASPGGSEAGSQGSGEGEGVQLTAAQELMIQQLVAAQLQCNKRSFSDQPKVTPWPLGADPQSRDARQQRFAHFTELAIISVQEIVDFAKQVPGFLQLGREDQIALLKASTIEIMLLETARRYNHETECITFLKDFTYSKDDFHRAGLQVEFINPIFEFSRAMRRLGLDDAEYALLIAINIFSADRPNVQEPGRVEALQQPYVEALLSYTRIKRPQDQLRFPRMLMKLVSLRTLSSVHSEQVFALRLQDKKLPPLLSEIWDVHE
hcDAF12 ag: H. contortus DAF-12 receptor agonists, confirmation, cell-based, luminescence, HEK293, lit1-tk-luc, triplicate; HEK293 hcDAF-12 lit1-tk-luc reporter; % of Δ7-dafachronic acid response; activation, % at 6.8 µM; shares compounds with hcDAF12 agonist; 3,400 compounds, 61% hits;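 active means mean activation across triplicate tests above the threshold derived from the earlier primary screen, cut at about 5.5% in these data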;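 further: 0% = DMSO only wells and 100% = 3 µM Δ7-dafachronic acid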
hgDAF12 ag: H. glycines DAF-12 receptor agonists, confirmation, cell-based, luminescence, HEK293, GAL4-LBD fusion. shares compounds with hgDAF12 agonist. HEK293 GAL4-hgDAF12 luciferase reporter, agonist mode; percent of butyrate response. activation, % at 6.8 µM. 3,300 compounds, 80% hits;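 active means mean activation over triplicate wells above the hit cutoff derived from the earlier primary screen, cut at about 11% in these data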;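 further: 0% = DMSO low control and 100% = 2 mM sodium butyrate high control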
LXRb DAF12 ctr: LXR agonists, Gal4 luciferase reporter, confirmation, counter-screen for hgDAF-12 agonist project, cell-based, luminescence, HEK293, H. glycines campaign. shares compounds with hgDAF12 agonist. 24 h. activation, % at 6.8 µM. 3,300 tested, under 10 active. AID 743051, 2013;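 active means mean activation of the triplicate above a set limit carried over from the primary screen, none filed active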
Active calls of the source: *; x = no result shown. This is a sample that favours compounds with a hit; in the whole collection about 5.7% have one here.

SMILES	DAX1 inh-1	AHR activator	DAX1 inh-2	hgDAF12 agonist	ssDAF-12 act	hcDAF12 agonist	DAX1 inh confirm	SF1 mutant ctr	hgDAF12 ag	LXRb DAF12 ctr	others
COc1ccc(C(=O)CC(=O)C(=O)Nc2ccc([N+](=O)[O-])cc2C)cc1	-1.4	9.3	0.0	1.8	-0.8	3.5	x	x	x	x
O=C(Nc1ccccc1)N1CCN(S(=O)(=O)c2ccccc2)CC1	0.5	1.9	0.9	-1.2	-1.3	1.1	x	x	x	x
Cc1ccc(OCC(=O)N/N=C\c2cn(C)c3ccccc23)c([N+](=O)[O-])c1	-1.2	24.4	-0.7	1.1	-1.0	-0.7	x	x	x	x
CCOC(=O)[C@@H]1[C@H]2COc3cc(OC)ccc3[C@@H]2N2C(=O)N(c3cccc(F)c3)C(=O)[C@]12C	0.1	-4.6	0.2	0.3	-1.1	2.3	x	x	x	x
CN1CCN(C(=O)c2ccc3c(c2)N(Cc2ccc(F)cc2)C(=O)c2ccccc2S3=O)CC1 (stereo not given)	1.8	4.0	2.2	1.2	-0.6	-0.7	x	x	x	x
CC(=O)Nc1ccc(C(=O)N2CCCCC2c2cc(C(=O)Nc3cccc(C#N)c3)no2)cc1 (stereo not given)	x	x	-1.2	5.3	-1.0	0.2	x	x	x	x
COc1ccc(/C=C2\SC(=O)N(CCNC(=O)C3CC4C=CC3C4)C2=O)cc1 (stereo not given)	3.0	16.8	5.5*	20.6*	-0.4	3.0	8.6*	4.3*	23.1*	0.8
O=C(Nc1ccccc1F)NC1CCCCCCC1	1.9	22.9	4.5*	13.4*	0.4	2.6	7.2*	4.1*	9.9	0.4
C/C(=N\NC(=O)c1cccc(F)c1)c1ccc(NC(=O)Cc2ccccc2)cc1	-0.9	x	7.0*	13.7*	0.5	6.4*	1.3	1.8	5.8	0.1
N#CC(c1ccc(O)cc1)N1CCN(C(C#N)c2ccc(O)cc2)CC1 (stereo not given)	1.8	x	-1.7	-0.1	-1.2	-0.6	x	x	x	x
CC(=O)c1cccc(NC(=O)c2cc(C(C)C)on2)c1	0.3	12.3	5.2*	16.6*	-0.5	5.1	10.7*	8.0*	10.5*	0.6
CC(C)c1cc(C(=O)Nc2cccc(Cl)c2)no1	0.9	-0.1	4.6*	19.2*	0.7	7.8*	16.4*	9.3*	18.9*	1.1	LXR ag=1.5;hcDAF12 ag=5.8*
CCC(=O)Nc1ccc2c(c1)ncn2-c1ccc(C)cc1	1.6	11.3	7.4*	13.4*	-0.3	2.6	9.0*	5.5*	11.0*	0.4
CC(=O)Nc1ccc(-c2csc(Nc3cc(C)ccn3)n2)cc1	-1.4	-2.3	-3.0	1.8	-2.8	-3.5	x	x	x	x
O=C(Nc1ccccc1)c1ccc(C(=O)Nc2ccccc2)nc1	-0.8	0.9	1.0	2.9	-1.0	1.2	x	x	x	x
Nc1nc(SCC(=O)Nc2ncc(Cl)cc2Cl)n[nH]1	0.7	1.1	1.0	0.2	-0.9	-1.1	x	x	x	x
CC1(C2CC2)NC(=O)N(CC(=O)N2CCN(c3ccc(F)cc3)CC2)C1=O (stereo not given)	1.0	x	-0.4	-0.2	-1.3	-3.2	x	x	x	x
C/C(=N/NC(=O)c1ccc2c(c1)OCO2)c1ccc(NC(=O)c2ccc(F)cc2)cc1	1.6	x	5.8*	13.7*	-0.9	5.7*	6.3*	1.8	6.2	0.2
O=C(Nc1ccc(NC(=O)c2ccco2)nc1)c1ccco1	-0.9	2.4	5.9*	14.9*	-0.3	3.0	10.2*	2.9*	12.9*	0.7
O=C(NCCc1ccc(Cl)cc1)c1ccc2c(c1)OCO2	1.2	5.2	10.7*	13.4*	0.0	3.8	11.8*	6.6*	15.6*	0.8
Cc1cc(C)n2cc(COc3ccc4ccccc4c3)nc2n1	2.0	9.0	6.3*	16.9*	0.6	8.0*	15.3*	8.8*	16.7*	0.9	LXR ag=1.1;hcDAF12 ag=5.5
C/C(=N\NC(=O)c1nnn(-c2nonc2N)c1-c1ccccc1)c1cccnc1	1.0	x	0.2	2.8	-0.8	0.6	x	x	x	x
CCOc1nc2cccc(C(=O)O)c2n1Cc1ccc(-c2ccccc2-c2nn[nH]n2)cc1	x	x	-0.8	-3.5	-1.1	-1.6	x	x	x	x
O=C(NC(=S)Nc1ncccn1)c1ccc(Cl)cc1Cl	5.1*	13.1	6.7*	15.7*	0.5	2.2	14.4*	9.8*	14.0*	0.6

Screens (PubChem)
